Assay results as given in PubChem BioAssay (NCI).
About 79,000 compounds went through this panel and 15% of them were active in at least one assay; those are over-represented in the sample as a whole. Calls of active or inactive are those of the source. Rule as the data show it: active = growth inhibition above about 70%; inactive = the rest.

Columns and labels:
[1] = NCI Yeast Anticancer Drug Screen. Data for the rad52 strain (AID 147);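 also: 0% = growth of vehicle-treated control cultures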; conditions: S. cerevisiae rad52 mutant growth inhibition, active compounds read high
Outline: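 Compounds are applied to a genetically defined yeast strain lacking normal DNA damage repair, and inhibition of growth is expressed relative to cultures given vehicle only.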

[2] = NCI Yeast Anticancer Drug Screen. Data for the wt1 strain (AID 149);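 also: 0% = growth of vehicle-treated wt1 cultures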; conditions: S. cerevisiae wt1 strain (SPY 50644) growth inhibition, active compounds read high
Outline: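 wt1 strain grown with compound or vehicle; inhibition taken from the growth difference.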

[3] = NCI Yeast Anticancer Drug Screen. Data for the rad50EPP+ strain (AID 151);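 also: 0% = growth of vehicle-treated control cultures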; conditions: S. cerevisiae rad50 mutant strain, active compounds read high
Outline: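 Compounds were applied to the rad50EPP+ yeast strain, which bears a defined DNA repair alteration, and growth inhibition was determined relative to vehicle-treated cultures.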

[4] = NCI Yeast Anticancer Drug Screen. Data for the mgt1 strain (AID 153); conditions: S. cerevisiae mgt1 mutant growth inhibition, active compounds read high
Outline: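 Strain: mgt1 yeast, one of a set carrying defined DNA damage repair or cell cycle control alterations. Compound-treated growth compared with vehicle.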

[5] = NCI Yeast Anticancer Drug Screen. Data for the rad50 strain (AID 155);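 also: 0% = growth of vehicle-only cultures of the same strain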; conditions: S. cerevisiae rad50 strain growth inhibition, active compounds read high
Outline: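 DNA repair mutant yeast, compound exposure, growth read-out; inhibition is taken relative to vehicle.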

[6] = NCI Yeast Anticancer Drug Screen. Data for the mec2-1 strain (AID 157); conditions: S. cerevisiae mec2-1 strain, active compounds read high
Outline: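 Strain: mec2-1 (DNA repair/cell cycle alteration). Compound exposure, then growth measured; inhibition expressed relative to vehicle.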

[7] = NCI Yeast Anticancer Drug Screen. Data for the sgs1 mgt1 strain (AID 161);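 also: 0% = growth of cultures given vehicle only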; conditions: S. cerevisiae sgs1 mgt1 strain, active compounds read high
Outline: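 Mutant yeast exposed to compound; growth scored against vehicle-only wells.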

[8] = NCI Yeast Anticancer Drug Screen. Data for the CLN2oe strain (AID 163);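 also: 0% = growth of vehicle-only control cultures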; conditions: S. cerevisiae CLN2oe strain, active compounds read high
Outline: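 Growth of a genetically modified yeast strain is measured after compound exposure and compared with cultures given vehicle alone.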

[9] = NCI Yeast Anticancer Drug Screen. Data for the cln2 rad14 strain (AID 165);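 also: 0% = growth equal to vehicle treated cultures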; conditions: S. cerevisiae cln2 rad14 strain, active compounds read high
Outline: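 Compounds are applied to the cln2 rad14 yeast strain, and growth is then compared with that of vehicle-treated cultures to give inhibition.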

[10] = NCI Yeast Anticancer Drug Screen. Data for the bub3 strain (AID 167); conditions: S. cerevisiae bub3 mutant strain, active compounds read high
Outline: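 In this screen, a yeast mutant lacking normal mitotic checkpoint function is challenged with compound. Relative growth versus vehicle gives the inhibition value.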

[11] = NCI Yeast Anticancer Drug Screen. Data for the wt2 strain (AID 169);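 also: 0% = growth of vehicle-treated yeast cultures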; conditions: S. cerevisiae wt2 strain growth inhibition, active compounds read high
Outline: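 This strain belongs to a panel of yeast strains with defined genetic alterations in DNA damage repair or cell cycle control. Compounds are applied, and growth inhibition is measured against vehicle-treated cultures.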

[12] = NCI Yeast Anticancer Drug Screen. Data for the mlh1 strain (AID 171);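 also: 0% = growth of vehicle-treated control cultures of the same strain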; conditions: S. cerevisiae mlh1 strain growth inhibition, active compounds read high
Outline: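 Growth of the mutant yeast strain after compound exposure, expressed as inhibition relative to vehicle-only controls.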

[13] = NCI Yeast Anticancer Drug Screen. Data for the sgs1 strain (AID 173);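 also: 0% = growth of vehicle-only control cultures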; conditions: S. cerevisiae sgs1 mutant, active compounds read high
Outline: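 Growth of a yeast strain bearing a defined genetic alteration is measured after compound treatment. Inhibition is expressed relative to vehicle-only controls.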

[14] = NCI Yeast Anticancer Drug Screen. Data for the mlh1 rad18 strain (AID 175); conditions: S. cerevisiae mlh1 rad18 strain growth inhibition, active compounds read high
Outline: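 Read-out is yeast growth inhibition, calculated against vehicle-only controls. The compound was applied to a strain engineered with DNA damage repair alterations.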

[15] = NCI Yeast Anticancer Drug Screen. Data for the rad14 strain (AID 159);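 also: 0% = growth of vehicle-treated control cultures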; conditions: S. cerevisiae rad14 strain growth inhibition, active compounds read high
Outline: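 DNA repair-defective yeast, compound-exposed; % growth inhibition derived by comparison with vehicle-treated controls.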

[16] = NCI Yeast Anticancer Drug Screen. Data for the rad18 strain (AID 177); conditions: S. cerevisiae rad18 mutant growth inhibition, active compounds read high
Outline: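 Growth of the mutant yeast strain after compound exposure, normalised to vehicle-only cultures.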

[17] = at 5.0 µM (retest, dose inferred, filed as 0.5)
[18] = at 50.0 µM (retest, dose inferred, filed as 5.0)

Measured: growth inhibition

CC(C)[N+]([O-])(CCCNc1c2ccccc2nc2cccc([N+](=O)[O-])c12)C(C)C
inactive: [1]; at 1.2 µM 48% | [2]; at 1.2 µM 0% | [2]; at 3.7 µM 3% | [2]; at 11.0 µM 18% | [3]; at 1.2 µM 6% | [3]; at 3.7 µM 26% | [3]; at 11.0 µM 66% | [4]; at 1.2 µM 0% | [4]; at 3.7 µM 6% | [4]; at 11.0 µM 24% | [5]; at 1.2 µM 24% | [5]; at 3.7 µM 57% | [6]; at 1.2 µM 13% | [6]; at 3.7 µM 69% | [6]; [17] 68% | [8]; at 1.2 µM -3% | [8]; at 3.7 µM 2% | [8]; at 11.0 µM 42% | [10]; at 1.2 µM -14% | [10]; at 3.7 µM -8% | [10]; [17] -2% | [10]; at 11.0 µM 33% | [10]; at 50.0 µM 11.9% | [11]; at 1.2 µM 1% | [11]; at 3.7 µM 5% | [11]; at 11.0 µM 24% | [12]; at 1.2 µM 3% | [12]; at 3.7 µM 10% | [12]; at 11.0 µM 37% | [13]; at 1.2 µM 64%
active: [1]; at 3.7 µM 83% | [1]; at 11.0 µM 94% | [1]; at 33.0 µM 96% | [1]; at 100.0 µM 98% | [2]; at 33.0 µM 78% | [2]; at 100.0 µM 94% | [3]; at 33.0 µM 91% | [3]; at 100.0 µM 97% | [4]; at 33.0 µM 90% | [4]; at 100.0 µM 98% | [5]; [17] 70% | [5]; at 11.0 µM 86% | [5]; at 33.0 µM 93% | [5]; [18] 97% | [5]; at 50.0 µM 87.6% | [5]; at 100.0 µM 96% | [6]; at 11.0 µM 96% | [6]; at 33.0 µM 98% | [6]; [18] 99% | [6]; at 50.0 µM 87% | [6]; at 100.0 µM 99% | [7]; [17] 89% | [7]; [18] 98% | [7]; at 50.0 µM 93.6% | [8]; at 33.0 µM 88% | [8]; at 100.0 µM 95% | [9]; [17] 96% | [9]; [18] 99% | [9]; at 50.0 µM 96% | [10]; at 33.0 µM 90% | [10]; [18] 97% | [10]; at 100.0 µM 98% | [11]; at 33.0 µM 89% | [11]; at 100.0 µM 96% | [12]; at 33.0 µM 91% | [12]; at 100.0 µM 98% | [13]; at 3.7 µM 84% | [13]; at 11.0 µM 93% | [13]; at 33.0 µM 96% | [13]; at 100.0 µM 97% | [14]; [17] 92% | [14]; [18] 98% | [14]; at 50.0 µM 95.2%

OC1CCCc2c1cc1ccc3cccc4ccc2c1c34 (stereo not drawn)
inactive: [1]; at 1.2 µM -7% | [1]; at 3.7 µM -2% | [2]; at 1.2 µM -2% | [2]; at 3.7 µM -10% | [3]; at 1.2 µM 0% | [3]; at 3.7 µM 37% | [3]; at 11.0 µM 46% | [3]; at 33.0 µM 57% | [3]; at 100.0 µM 62% | [4]; at 1.2 µM -4% | [4]; at 3.7 µM -8% | [5]; at 1.2 µM -17% | [5]; at 3.7 µM -14% | [5]; [17] 30% | [15]; at 1.2 µM 0% | [15]; at 3.7 µM 13% | [7]; [17] 29% | [8]; at 1.2 µM -9% | [8]; at 3.7 µM -14% | [9]; [17] -4% | [10]; at 1.2 µM -11% | [10]; at 3.7 µM -3% | [10]; [17] 4% | [11]; at 1.2 µM -1% | [11]; at 3.7 µM 10% | [12]; at 1.2 µM -16% | [12]; at 3.7 µM -10% | [13]; at 1.2 µM -8% | [13]; at 3.7 µM -3% | [14]; [17] 52% | [16]; at 1.2 µM -11% | [16]; at 3.7 µM -3%
active: [1]; at 11.0 µM 98% | [1]; at 33.0 µM 96% | [1]; at 100.0 µM 91% | [2]; at 11.0 µM 99% | [2]; at 33.0 µM 98% | [2]; at 100.0 µM 92% | [4]; at 11.0 µM 99% | [4]; at 33.0 µM 98% | [4]; at 100.0 µM 90% | [5]; at 11.0 µM 98% | [5]; at 33.0 µM 95% | [5]; [18] 92% | [5]; at 50.0 µM 95.6% | [5]; at 100.0 µM 88% | [15]; at 11.0 µM 99% | [15]; at 33.0 µM 97% | [15]; at 100.0 µM 91% | [7]; [18] 94% | [7]; at 50.0 µM 97.4% | [8]; at 11.0 µM 99% | [8]; at 33.0 µM 97% | [8]; at 100.0 µM 91% | [9]; [18] 94% | [9]; at 50.0 µM 94% | [10]; at 11.0 µM 98% | [10]; at 33.0 µM 97% | [10]; [18] 92% | [10]; at 50.0 µM 95.5% | [10]; at 100.0 µM 89% | [11]; at 11.0 µM 100% | [11]; at 33.0 µM 98% | [11]; at 100.0 µM 94% | [12]; at 11.0 µM 98% | [12]; at 33.0 µM 97% | [12]; at 100.0 µM 90% | [13]; at 11.0 µM 99% | [13]; at 33.0 µM 97% | [13]; at 100.0 µM 90% | [14]; [18] 93% | [14]; at 50.0 µM 94.8% | [16]; at 11.0 µM 99% | [16]; at 33.0 µM 98% | [16]; at 100.0 µM 92%
